The source of these data is PubChem BioAssay.

Values without a mark were called inactive. The source made the active and inactive calls. Cut-off read from the data, not from the text of the source, unless noted: active = inhibition above about 44%; inactive = the rest.

Test [1] can be described thus: StAR promoter reporter inhibitors, counter-screen for LRH-1 inverse agonist project, cell-based, luminescence, high throughput (AID 651611; in the data active = inhibition above about 28%). Particulars: StAR promoter luciferase reporter counterscreen, at 3.6 µM, stronger effect = higher value. A general note: The purpose of a counterscreen is to sort out artefacts and off-target activity.
In test [2] the target is Nuclear receptor subfamily 5 group A member 2 (Homo sapiens) (UniProt O00482). Nature of the test: LRH-1 (NR5A2) inverse agonists, retest, confirmation, cell-based, luminescence (AID 651613; in the data active = inhibition above about 42%;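 note: HEK293T cells co-transfected with LRH-1 and StAR promoter luciferase reporter; 0% = vehicle wells and 100% = parental cells lacking receptor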). The settings on record: cell-based LRH-1 luciferase reporter, inverse agonism; at 3.6 µM; stronger effect = higher value. (In general: In a reporter assay the amount or activity of a reporter protein is the signal.)

Test [3] concerns the target Steroidogenic factor 1 (Homo sapiens) (UniProt Q13285). Put plainly: SF1 (NR5A1) inverse agonists, counter-screen for LRH-1 inverse agonist project, cell-based, luminescence, high throughput (AID 651614).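 Note: cells cotransfected with StAR promoter reporter and SF1 expression vector; 0% = vehicle on cells with receptor and 100% = vehicle on cells lacking receptor.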 Particulars: cell-based SF1 luciferase reporter, at 3.6 µM, stronger effect = higher value.
Test [4] can be described thus: VP16 transactivation reporter inhibitors, counter-screen for LRH-1 inverse agonist project, cell-based, luminescence, high throughput (AID 651615; in the data active = inhibition above about 33%). Particulars: Gal4-VP16 luciferase reporter cells, at 3.6 µM, stronger effect = higher value.

Chain of Nuclear receptor subfamily 5 group A member 2 (Homo sapiens) (O00482 whole entry, looked up): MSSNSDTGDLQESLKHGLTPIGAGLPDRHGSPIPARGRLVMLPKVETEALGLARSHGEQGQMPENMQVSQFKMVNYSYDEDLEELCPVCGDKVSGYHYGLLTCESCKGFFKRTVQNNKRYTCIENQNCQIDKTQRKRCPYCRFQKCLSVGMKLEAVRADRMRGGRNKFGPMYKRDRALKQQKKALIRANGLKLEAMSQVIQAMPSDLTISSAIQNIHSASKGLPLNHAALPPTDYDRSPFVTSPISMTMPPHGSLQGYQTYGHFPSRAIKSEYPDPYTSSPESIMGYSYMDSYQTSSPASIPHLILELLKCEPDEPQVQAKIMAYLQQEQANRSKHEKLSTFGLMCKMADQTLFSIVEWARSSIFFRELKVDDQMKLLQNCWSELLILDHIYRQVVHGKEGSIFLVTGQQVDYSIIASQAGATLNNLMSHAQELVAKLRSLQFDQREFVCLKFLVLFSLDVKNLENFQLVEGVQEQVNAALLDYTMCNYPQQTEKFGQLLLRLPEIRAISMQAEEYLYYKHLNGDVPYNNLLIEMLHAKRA
Chain of Steroidogenic factor 1 (Homo sapiens) (Q13285 whole entry, looked up, the tested form may be a part): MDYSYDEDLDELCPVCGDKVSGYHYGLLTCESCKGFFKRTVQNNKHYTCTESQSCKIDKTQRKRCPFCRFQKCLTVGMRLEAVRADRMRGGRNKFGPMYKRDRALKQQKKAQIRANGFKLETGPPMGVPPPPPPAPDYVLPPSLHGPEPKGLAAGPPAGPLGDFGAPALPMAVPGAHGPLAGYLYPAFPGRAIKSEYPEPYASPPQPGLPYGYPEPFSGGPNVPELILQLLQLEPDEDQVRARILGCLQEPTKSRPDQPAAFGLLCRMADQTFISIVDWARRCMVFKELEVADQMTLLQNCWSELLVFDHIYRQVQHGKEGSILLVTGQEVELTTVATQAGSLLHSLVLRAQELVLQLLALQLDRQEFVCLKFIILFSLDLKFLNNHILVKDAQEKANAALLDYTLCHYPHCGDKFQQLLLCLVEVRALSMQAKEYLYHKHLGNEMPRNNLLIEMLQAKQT

Turning to `CCCC(=O)Nc1sc2c(c1C(=O)Nc1ccccn1)CCCC2`, the inhibition in test [1] is -1.01%; in test [2], 47.1% (active); in test [3], 53.8% (active); in test [4], 5.28%.

As to `O=C(Nc1cccc2ccccc12)c1ccc([N+](=O)[O-])o1`, the inhibition in test [1] was 27.4%; in test [2] it was 68.5% (active); in test [3] it was 70.8% (active); in test [4], -3.59%.

As to `O=[N+]([O-])c1ccc(N2CCCCC2)cc1N1CCOCC1`, the inhibition in test [1] is 18%; in test [2], 54.3% (active); in test [3], 54.9% (active); in test [4], -5.18%.

As to `O=C(COc1ccc(Nc2ccccc2)cc1)Nc1ccncc1`, the inhibition in test [1] is 19.2%; in test [2], 52.8% (active); in test [3] it was 51.6% (active); in test [4], 41.4% (active).

With `CC(NC(=O)CCl)c1ccc(Cl)c(Cl)c1` (stereo not given), the inhibition in test [1] is 32.8% (active); in test [2], 69.4% (active); in test [3] it was 67.3% (active); in test [4] it was -15.3%.

`CC(=O)C1=C(c2ccc(Br)cc2)C(=O)c2ccccc2C1=O`: the inhibition in test [1] was 74.3% (active); in test [2], 101% (active); in test [3], 78.1% (active); in test [4] it was 92% (active).

Consider `OC1(c2ccc(OC(F)F)cc2)CSC(=Nc2cccnc2)N1C1CC1` (stereo not given), for which the inhibition in test [1] was 11.3%; in test [2], 43.3% (active); in test [3], 48.8% (active); in test [4] it was 40% (active).

`O=C(NNc1ccccc1)C(=O)NNS(=O)(=O)c1ccc([N+](=O)[O-])cc1`: the inhibition in test [1] is 1.65%; in test [2], 12.9%; in test [3], 27.1%; in test [4] it was 20.1%.

For `Cn1c(CCNC(=O)c2cccs2)nnc1SCC(=O)N1CCN(c2ccccc2)CC1`, the inhibition was 7.98% in test [1], 29.8% in test [2], 28.4% in test [3] and 0.01% in test [4].

With `CC(NC(=O)c1ccc([N+](=O)[O-])o1)C1CC2CCC1C2` (stereo not given), the inhibition in test [1] is 3.5%; in test [2], 49.1% (active); in test [3] it was 44.2% (active); in test [4] it was 10.8%.

Take `COc1ccc(-c2cnc3c(NC=O)cc(-c4ccc(S(C)(=O)=O)cc4)cn23)cc1OC`: the inhibition in test [1] was -4.42%; in test [2] it was 63% (active); in test [3], 58.1% (active); in test [4], 30.2%.

Regarding `COc1cc2c(cc1OC)C(c1ccc(-c3ccc(Cl)cc3Cl)o1)=NCC2`, the inhibition in test [1] is 36.4% (active); in test [2], 58.4% (active); in test [3], 61% (active); in test [4], 62.5% (active).

Take `O=[N+]([O-])c1ccc(S(=O)Cc2ccccc2)c([N+](=O)[O-])c1` (stereo not given): the inhibition in test [1] was 8.41%; in test [2], 43.5% (active); in test [3], 22.4%; in test [4], 16.7%.

With `CS(=O)(=O)c1ccc2nc(NC(=O)C3CC(=O)N(c4ccccc4)C3)sc2c1` (stereo not given), the inhibition in test [1] is 29.6% (active); in test [2], 60.4% (active); in test [3], 55.9% (active); in test [4], 11.3%.

For `CCOC(=O)c1ccc(N=Cc2cnc(N)nc2N)cc1`, the inhibition was -7.89% in test [1], -2.86% in test [2], 7.7% in test [3] and 3.32% in test [4].

On to `CCS(=O)(=O)N1Cc2cc(C(=O)NCC3CC3)nc(-c3cccc(-c4cccnc4)c3)c2[C@@H]1CCO`, for which the inhibition was 8.53% in test [1], 47.6% (active) in test [2], 41.8% in test [3] and -27.8% in test [4].

In the case of `CCOC(=O)c1c(N)n(CCOC(=O)c2cccs2)c2nc3ccccc3nc12`, the inhibition in test [1] was 0.69%; in test [2], 21.6%; in test [3] it was 23.7%; in test [4], -11.6%.

For `COc1ccc(-c2cc3ccccc3oc2=O)cc1NC(=O)c1ccc([N+](=O)[O-])o1`, the inhibition is -51.4% in test [1], 16% in test [2], 22.5% in test [3] and -68.2% in test [4].

In the case of `CCOCc1c(C(=O)Nc2ccccc2N2CCN(C)CC2)oc2ccccc12`, the inhibition was 13.5% in test [1], 70.5% (active) in test [2], 73% (active) in test [3] and 8.89% in test [4].

Turning to `CCCNC(=O)c1sc2c(c1C(=O)Nc1ccccn1)CCCC2`, the inhibition is -1.58% in test [1], 47.1% (active) in test [2], 42.7% (active) in test [3] and 14.3% in test [4].

As to `CC(C)c1cc(NC(=O)CCl)on1`, the inhibition was 35.2% (active) in test [1], 47.4% (active) in test [2], 51.9% (active) in test [3] and -11.4% in test [4].

With `O=C(COc1ccc(S(=O)(=O)N2CCCC2)cc1Cl)Nc1ccc2c(c1)OCO2`, the inhibition in test [1] was 0.49%; in test [2] it was 50.4% (active); in test [3], 37%; in test [4], -9.34%.

`O=C(O)/C=C/C(=O)Nc1ccccc1SC(F)(F)C(F)(F)C(F)(F)F`: the inhibition is 20.1% in test [1], 54.8% (active) in test [2], 45.5% (active) in test [3] and 6.88% in test [4].

Consider `CC1SC(C)C(=O)N(CC(=O)Nc2ccc3c(c2)OCO3)C1=O` (stereo not given), for which the inhibition in test [1] is 8.81%; in test [2], 49.1% (active); in test [3], 36.9%; in test [4], -7.59%.

On to `CN1CCN(C2=C(Cl)C(=O)N(c3ccc(Cl)c(Cl)c3)C2=O)CC1`, for which the inhibition in test [1] is 11.1%; in test [2], 39.3%; in test [3] it was 41.6%; in test [4], -5.07%.

A word on the inhibition: it is the change of the read-out against control, counted positive when it falls.
